Columns and labels:
Details in all cases: concentration: 1 μM, replicates: in singlicate; n = 1
BRSK1 = test system: BRSK1
BRSK2 = test system: BRSK2
BTK = test system: BTK
BUB1 = test system: BUB1
CAMK1B = test system: CAMK1B
CAMK1D = test system: CAMK1D
CAMK1G = test system: CAMK1G
CAMK1 = test system: CAMK1
CAMK2A = test system: CAMK2A
CAMK2B = test system: CAMK2B
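Note: KINOMEscan kinase panel screen.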

| Structure (SMILES) | %Inh (BRSK1) [%] | %Inh (BRSK2) [%] | %Inh (BTK) [%] | %Inh (BUB1) [%] | %Inh (CAMK1B) [%] | %Inh (CAMK1D) [%] | %Inh (CAMK1G) [%] | %Inh (CAMK1) [%] | %Inh (CAMK2A) [%] | %Inh (CAMK2B) [%] |
| --- | --- | --- | --- | --- | --- | --- | --- | --- | --- | --- |
| O=C(NCCCN1CCCC1=O)c1cnc(NCc2cc(Cl)ccc2Cl)nc1NC1CCNCC1 | 6 | 0 | 0 | 0 | 21 | 6 | 0 | 0 | 0 | 0 |
| COc1ccc(NC(=O)c2ccc(-c3cc(-c4nnc(C)o4)ccc3C)cc2)cc1 [GW595885] | 0 | 0 | 0 | 40 | 4 | 8 | 0 | 4 | 0 | 0 |
| COc1ccc(-c2oc3ncnc(N)c3c2-c2ccc(OC)cc2)cc1 [SB-589132] | 12 | 0 | 54 | 64 | 13 | 7 | 0 | 19 | 0 | 0 |
| CNc1nccc(-c2c(-c3ccc(F)cc3)ncn2C2CCN(C)CC2)n1 [SB-222903] | 0 | 0 | 0 | 75 | 0 | 0 | 0 | 0 | 0 | 0 |
| Cl.Cn1ccc(-c2cccc(Nc3ccnc4cc(-c5nccs5)ccc34)c2)n1 [GW525701] | 0 | 38 | 0 | 62 | 3 | 3 | 38 | 0 | 0 | 0 |
| Cl.Cl.c1ccc(-c2cc3ccncc3cc2OC2CCNCC2)cc1 [GSK1122999] | 17 | 6 | 0 | 0 | 0 | 20 | 29 | 3 | 0 | 0 |
| O=C(CCO)NCCn1ccc2ncnc(Nc3ccc(Oc4cccc(C(F)(F)F)c4)c(Cl)c3)c21 | 0 | 0 | 0 | 0 | 0 | 7 | 0 | 0 | 0 | 0 |
| CCCc1ccc(S(=O)(=O)NC2CCN(c3ccnc(Nc4ccc(OC)cc4)n3)C2)cc1 (centres unmarked) [GSK1379737] | 0 | 0 | 0 | 47 | 0 | 11 | 0 | 5 | 0 | 0 |
| O=C(c1ccc(-c2cc(-c3c[nH]nc3-c3ccccn3)ccn2)cc1)N1CCCC1 [GW792479] | 0 | 2 | 24 | 20 | 0 | 30 | 0 | 32 | 1 | 5 |
| Clc1cccc(-c2nc(Nc3ccncc3)c3ccccc3n2)c1 [GW873004] | 1 | 23 | 0 | 31 | 0 | 0 | 0 | 0 | 1 | 4 |
| FC(F)(F)c1ccc(-c2cc(-c3c[nH]nc3-c3ccccn3)ccn2)cc1 [GW599550] | 0 | 0 | 0 | 55 | 35 | 22 | 1 | 23 | 0 | 0 |
| O=C(Nc1n[nH]c2nc(-c3ccco3)c(Br)cc12)c1ccc(CN2CCCC2)cc1.O=C(O)[C@H](O)[C@@H](O)C(=O)O [SB-742352] | 51 | 24 | 0 | 0 | 0 | 8 | 0 | 0 | 2 | 0 |
| Nc1nc(-c2ccc3c(N)n[nH]c3c2)cc(N2CCC[C@@H](C(=O)Nc3ccccc3)C2)n1.O=C(O)C(F)(F)F.O=C(O)C(F)(F)F [GSK2288359] | 0 | 0 | 0 | 0 | 26 | 11 | 0 | 5 | 0 | 0 |
| Oc1ccc2ncnc(Nc3ccc(OCc4ccccc4)cc3)c2c1 [GI262866] | 2 | 0 | 4 | 18 | 1 | 4 | 0 | 17 | 0 | 0 |
| Fc1cccc(COc2ccc(Nc3ncnc4cc[nH]c34)cc2Cl)c1 | 2 | 0 | 0 | 1 | 7 | 0 | 10 | 29 | 27 | 28 |
| C[C@H]1CC[C@@H](C(=O)Nc2ccccc2)CN1c1cc(-c2ccc3c(N)n[nH]c3c2)nc(N)n1 [GSK2283293] | 0 | 0 | 0 | 49 | 23 | 17 | 0 | 11 | 0 | 0 |
| CS(=O)(=O)CCNCc1ccc(-c2ccc3ncnc(Nc4ccc(OCc5ccccc5)c(Cl)c4)c3c2)o1.Cl [GW574783] | 1 | 0 | 0 | 26 | 0 | 4 | 27 | 14 | 0 | 0 |
